The labels stand for the following.
B1: chr12:48145849:48145950:+|3pUTR|ENSG00000152556|msi1|FALSE|unique (ssRNA)
RNA: GGGAGUUCUACAGUCCGACGAUCCAUGACCAGUUCUGGCCAGGAGCUGGAGGAGCAGGCAGUGGGUGGGAGCUCCUUUUAGGUAGAAUUUAACAUGACUUCUGCCCCAGCUUUAUCUGUCACACAAGGCUGGGCACCUCUAGUCAACAGAGGAUUGAGCAUCA
B2: chr1:165890246:165890361:+|CDS|ENSG00000143179|unk|FALSE|unique (ssRNA)
RNA: GGGAGUUCUACAGUCCGACGAUCCUCCUGGGGCAGAAUGAGGUGGACUAUCGCCAGAAGCAGGUGGUCAUCCUGAGCCAGGAUAGCUUCUACCGUGUCCUUACCUCGGAGCAGAAGGCCAAAGCCCUGAAGGGCCAGUUCAACCAACAGAGGAUUGAGCAUCA
B3: chr2:96875881:96876275:-|three_prime_utr|ENSG00000168754|control|control|control (ssRNA)
RNA: GGGAGUUCUACAGUCCGACGAUCUCGCCCACCCCUCAGCCCUCCUCCCAGCCAUCUCCUCUUCCCUAAGGCCUCUGUCUCCAUAGCUCUGGUUUCCCUGGGCCUCAGUCCUCCCCACCCUCCUUCCUCUGUCUCCCUGUCACUCAACAGAGGAUUGAGCAUCA
B4: chr5:95604386:95604487:+|3pUTR|ENSG00000164291|msi1|total|mutant (ssRNA)
RNA: GGGAGUUCUACAGUCCGACGAUCCCUGCCAUCCAGUUCCCCCUCCAAGAAGCAAGUACCGAAACCACCUGCUUACGCAUUUUCCGAGAUUGGCCACAAAUUUAUAAACAAAUGUAUAUAUUCCUUUCCCCCUACACAAACGGUCAACAGAGGAUUGAGCAUCA
B5: ENSG00000198589:be:win_9101|3pUTR|ENSG00000198589|bound_else_gene|NA|bound_elsewhere_windowed (ssRNA)
RNA: GGGAGUUCUACAGUCCGACGAUCUUCAAGCAUGUUUUAGACCUAGAAAAGUAUGGUUUGGGGGAGGCUAUUUUAUUGUGUGGUUAGCACAAGGAAUCUAAUUUAUAGCAAGUGUGAAAUAGUUACCAUUUUUUCCUGAUCUGUCAACAGAGGAUUGAGCAUCA
B6: chr1:229632307:229632408:+|CDS|ENSG00000135763|unk|FALSE|bound_elsewhere (ssRNA)
RNA: GGGAGUUCUACAGUCCGACGAUCAUUUUAUAAGAAAAAGCUUGAACUGAAGGAAGAUAUUGUUGAAAGGCUUUGGAUCUAUAUAGAUAACAUUUUACAUAGCAGAAAAUUGCAGAAUCUCCUCAAGAAUGGAAAGACCAUUAACAACAGAGGAUUGAGCAUCA
B7: chr2:1632960:1633155:-|3pUTR|ENSG00000130508|msi1|FALSE|unique (ssRNA)
RNA: GGGAGUUCUACAGUCCGACGAUCGUCCAUUUUUUAGGUAUUAGAUAUGGCAGAAAAACCAUUUCCACUAUGCAAAGUUCUUUUAGACGUCAGUGAAAAUCAACUCUCAUACCUCAUGGUCUCUCUUUAAUUGACCAAAACCUUCAACAGAGGAUUGAGCAUCA
B8: ENSG00000168936:stop:overlap|stop_codon|ENSG00000168936|stop_codon|NA|stop_codon (ssRNA)
RNA: GGGAGUUCUACAGUCCGACGAUCGUGUGGCCAGCACCAACCCUGCUGUGCAGGCCUUUGACAUCUGGAGCUGGAGGCCUGCAUAGGCUGCAUGCAGACACGUGCCAGCGUGAAGCUGGUGAAGACCUGCCAGGAGGCAGCCACCAACAGAGGAUUGAGCAUCA
B9: chr8:48920054:48920155:-|CDS|ENSG00000019549|unk|total|mutant (ssRNA)
RNA: GGGAGUUCUACAGUCCGACGAUCACCUAUUCAACUUUUUCUGGGCUGGCCAAACAUAAGCAGCUGCACUGCGAUGCCCAGUCCCGAAAAUCUUUCAGCUGUAAAUACUGUGACAAGGAAUAUGUGAGCCUGGGCGCCCUGAAGCAACAGAGGAUUGAGCAUCA
B10: chr3:62294290:62294391:+|3pUTR|ENSG00000144724|msi1|total|mutant (ssRNA)
RNA: GGGAGUUCUACAGUCCGACGAUCAACCCGUCCUCUAAAAAUUCCCUAUUACUCCUACCGCAAUCUAAUAAAAACUACCUACACCGUUACUGUUUUCUUUCCUUCUUUGCCAAAUGUUUUAUAAUAAAUCUCUUAAUUACAUACCAACAGAGGAUUGAGCAUCA
B11: chr3:62294290:62294391:+|3pUTR|ENSG00000144724|msi1|FALSE|unique (ssRNA)
RNA: B10 RNA with C27U, C28A, C57U, C58A, C83U, C84A
B12: chr1:151249111:151249212:+|3pUTR|ENSG00000143398|unk|FALSE|unique (ssRNA)
RNA: GGGAGUUCUACAGUCCGACGAUCGCAGAUUGUUGAAUUCCUGUUCUAUCCCUUCUCUAUCCCACCCUGCCUUGAUAAUAUGUUAGCCCAUACCCCAAAUAACUGUCUAUAUUAGACACCCCCAGCCAGUUUCUGGCUGCCUGUCAACAGAGGAUUGAGCAUCA
B13: ENSG00000107863:be:win_5701|CDS|ENSG00000107863|bound_else_gene|NA|bound_elsewhere_windowed (ssRNA)
RNA: GGGAGUUCUACAGUCCGACGAUCAGCACCUUGGCUUCAACAAACAGGCCCCUUCUUUCCAUACCACCACAGUCACCUGACCAAAUAAACGGAGAAAGCUUCCAGAACGUGAGCAAAAAUGCUAGUUCUGCAGCGAAUGCCCAACAACAGAGGAUUGAGCAUCA
B14: ENSG00000070961:be:win_4401|3pUTR|ENSG00000070961|bound_else_gene|NA|bound_elsewhere_windowed (ssRNA)
RNA: GGGAGUUCUACAGUCCGACGAUCGUUAUGACAUCUGUCCUAAUUAGUUUCUUAAAUACAUUUACUACUUAAUGGUUUUGAAGCAACUGUUUAAUUUUUAAAAUUUUUGAAAACUUGCUAAUAACCUUUUGUUCAGAAUUUAGUCAACAGAGGAUUGAGCAUCA
B15: chr17:75827259:75827360:-|3pUTR|ENSG00000092929|unk|total|mutant (ssRNA)
RNA: GGGAGUUCUACAGUCCGACGAUCGGACAGUUUGGCUGCUGUGUCUGCUGCGCACGCCCCCUCCCCGGACAGCACCUGCCACCCCGAAACUUUCUCCGCAAAAAAAUUAAUAAAAACAAAUCCAUUGUCCUCUUAAAAUAUGCCCAACAGAGGAUUGAGCAUCA
B16: chr17:75827259:75827360:-|3pUTR|ENSG00000092929|unk|FALSE|unique (ssRNA)
RNA: B15 RNA with C83U, C84A, C95U, C96A
B17: ENSG00000113300:stop:overlap|stop_codon|ENSG00000113300|stop_codon|NA|stop_codon (ssRNA)
RNA: GGGAGUUCUACAGUCCGACGAUCUGGAGCUCUUACUGCCUUUCCUGCCCCAAGUCAACGGCAUCCACCUUCCUGGCAGGAGGUAGUCAAGCACCUUCAGAGGACAGCCUUGAUUCACUUGUAAACUUGUGAAAAUCUGAACAUCAACAGAGGAUUGAGCAUCA
B18: chr17:77216858:77216994:+|3pUTR|ENSG00000129657|unk|FALSE|bound_elsewhere (ssRNA)
RNA: GGGAGUUCUACAGUCCGACGAUCUGUUUCUACCUUUAGUACCUUGCCACUCUUUUAAAACGCUGCUGUCAUUUCCCAUUUCUUAGUACUAAUGAUUCUUUGAUUCUCCCUCUAUUAUGUCUUAAUUCACUUUCCUUCCUAAAUCAACAGAGGAUUGAGCAUCA
B19: chr12:64147824:64147925:+|3pUTR|ENSG00000196935|unk|total|mutant (ssRNA)
RNA: GGGAGUUCUACAGUCCGACGAUCCAUCUCUGUGGUGUCUUUGUUCCUUUCCUUUCAUUCAUCACUACUUUCUCCUUGACAGCCCGCUUGCAUUAAAUAAUGUGAAACUUUUACCUUUAAAAUAUUUUUUUAUCUCACUUUCAUCAACAGAGGAUUGAGCAUCA
B20: chr20:3963869:3963970:-|CDS|ENSG00000101236|unk|FALSE|bound_elsewhere (ssRNA)
RNA: GGGAGUUCUACAGUCCGACGAUCAAUCUGCCUCUCAACAUAUAUAUUGUGGUUUUUGGUACUGCUAUAUUUGUCUUCAUCCUUAGUUUACUCUUCUGUUGCUACUUGAUUAGGUAACCAAUUUUCAUUCUAUGUUACUUCAAACAACAGAGGAUUGAGCAUCA
B21: chr2:1632960:1633155:-|3pUTR|ENSG00000130508|msi1|total|mutant (ssRNA)
RNA: B7 RNA with U34C, A35C, U41C, A42C, U83C, A84C
B22: chr11:119024350:119024909:-|three_prime_utr|ENSG00000137700|control|control|control (ssRNA)
RNA: GGGAGUUCUACAGUCCGACGAUCUCCCACGGUGGCCUUCCCCCUGCACGCUCUGCGGGGAGAAAAGGAGGGGCCUGCCUGGCUAGCCCUGAACCUUUCACUUUCCAUUUCUGCGCCUUUUCUGUCACCCGGGUGGCGCUGGAACAACAGAGGAUUGAGCAUCA

Positions count from the first letter of the chain named. Whole data set: some 5,800 sequences, median “enrichment r” near 0.68, cut for the highest 2% near 11. The sample as a whole holds a higher share of the highest values than the screen did.

The target of the assay is T1, UNK ZnF1-6 (called full-length) (human, UniProt Q9C0B0 30-357).
T1 sequence: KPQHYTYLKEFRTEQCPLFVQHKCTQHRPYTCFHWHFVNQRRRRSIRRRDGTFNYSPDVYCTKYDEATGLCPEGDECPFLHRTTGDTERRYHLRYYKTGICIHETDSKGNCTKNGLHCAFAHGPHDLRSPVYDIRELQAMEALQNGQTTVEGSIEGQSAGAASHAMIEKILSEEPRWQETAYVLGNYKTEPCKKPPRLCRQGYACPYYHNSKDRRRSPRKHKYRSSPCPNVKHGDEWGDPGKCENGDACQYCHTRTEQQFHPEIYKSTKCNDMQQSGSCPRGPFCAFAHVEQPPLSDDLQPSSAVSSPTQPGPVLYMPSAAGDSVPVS
Kind of assay: nsRBNS (natural sequence RNA bind-n-seq); RBNS binding buffer (assumed for nsRBNS): 25 mM Tris pH 7.5, 150 mM KCl, 3 mM MgCl2, 0.01% Triton X-100, 500 ug/ml BSA, 20 U/ml SUPERase-In, 4 C; UNK is unkempt and MSI1 is Musashi-1; names of the RNAs are library labels; protein concentration not given here; high values mean tight binding.
B1 displayed a binding signal of 6.28 enrichment R. With B2 the figure was 0.748 enrichment R. In the case of B3 it was 1.84 enrichment R; in that of B4, 1.51 enrichment R.

Consider B5, for which the binding signal was found to be 2.96 enrichment R. In the case of B6 it was 2.37 enrichment R. B7: the binding signal came out at 0.915 enrichment R. With B8 the figure was 1.06 enrichment R.

With B9, the binding signal was found to be 0.712 enrichment R. With B10 the figure was 3.11 enrichment R; with B11, 68.7 enrichment R. In the case of B12 it was 2.26 enrichment R; in that of B13, 0.589 enrichment R; in that of B14, 5.85 enrichment R. In the case of B15 it was 0.989 enrichment R; in that of B16, 25.7 enrichment R. With B17, the binding signal came to 21.5 enrichment R. With B18 the figure was 14 enrichment R. With B19 the figure was 2.22 enrichment R; with B20, 2.08 enrichment R; with B21, 0.41 enrichment R. With B22 the figure was 0.719 enrichment R.

The values above are taken from PMC12136788.
